This is an account of results in the antibiotic and cytotoxicity screens of Wong et al. (2023).

SMILES strings stand for the structures. About 3,300 (8.5%) of roughly 39,000 compounds were called active. This is one part of a sample in which actives are shown more often than they occur.

In the assay the test system is HepG2. Briefly: cytotoxicity call (relative viability < 0.9). Conditions: 10 µM.
Consider `C[C@H](CO)N1C[C@H](C)[C@H](CN(C)S(=O)(=O)c2ccccc2)Oc2ccc(NS(=O)(=O)c3cn(C)cn3)cc2CC1=O`, for which the cytotoxicity call was “inactive”.
The value for `C[C@@H]1CN([C@H](C)CO)C(=O)c2cc(NC(=O)NC3CCCCC3)ccc2O[C@@H](C)CCCCO[C@@H]1CN(C)C(=O)Nc1ccc(F)cc1` was “inactive”.
As to `C[C@@H]1CN([C@H](C)CO)C(=O)c2cc(NC(=O)Cc3ccccc3)ccc2O[C@@H](C)CCCCO[C@@H]1CN(C)C(=O)NC1CCCCC1`, the cytotoxicity call is “inactive”.
Then `CCN(CC)C(=O)C(C#N)=Cc1cc(O)c(O)c([N+](=O)[O-])c1`, with “inactive”; and `CCS(=O)(=O)N1C[C@]2(CN(C2)S(=O)(=O)c2cn(cn2)C)c2c(n(c3cc(ccc23)OC)C)[C@H]1CO`, with “inactive”; and `COc1ccc(S(=O)(=O)Nc2ccc3c(c2)C(=O)N([C@H](C)CO)C[C@H](C)[C@@H](CN(C)C(=O)CCC(F)(F)F)OCCCC[C@H](C)O3)cc1`, with “inactive”.
For the compound `C[C@H](CO)N1C[C@H](C)[C@H](CN(C)Cc2ccc3c(c2)OCO3)Oc2c(NS(=O)(=O)c3cn(C)cn3)cccc2C1=O`, the cytotoxicity call is “inactive”.
The value for `C[C@H](CO)N1C[C@H](C)[C@H](CN(C)C(=O)C2CCCCC2)OCCCC[C@H](C)Oc2ccc(NC(=O)Nc3ccc(F)cc3)cc2C1=O` was “inactive”.
As for `C[C@H](CO)N1C[C@H](C)[C@H](CN(C)C(=O)NC2CCCCC2)OCCCC[C@H](C)Oc2ccc(NC(=O)Nc3ccc(F)cc3)cc2C1=O`, the cytotoxicity call is “inactive”.
Then `COc1ccc(NC(=O)Nc2ccc3c(c2)CC(=O)N([C@H](C)CO)C[C@H](C)[C@@H](CN(C)CC2CCCCC2)O3)cc1`, with “inactive”; and `C[C@H]1CN([C@@H](C)CO)C(=O)c2cc(NS(=O)(=O)c3cn(C)cn3)ccc2O[C@H]1CN(C)S(=O)(=O)c1ccccc1`, with “inactive”.
Then `CCOC(=O)c1c(C)cc(OC)cc1O`, with “active”; and `COc1ccc(CN(C)C[C@@H]2OCCCC[C@H](C)Oc3ccc(NC(=O)Nc4ccccc4)cc3C(=O)N([C@@H](C)CO)C[C@@H]2C)cc1`, with “inactive”.
Then `C[C@H]1[C@H]2[C@H](Cc3ccccc3)NC(=O)[C@]23C(=O)N[C@H](Cc2ccccc2)C(=O)N2CCC[C@H]2C(=O)NC/C=C\C/C=C/[C@@H]3[C@@H]2O[C@]12C`, with “inactive”; and `C[C@@H]1CCCCO[C@H](CN(C)Cc2ccccc2)[C@H](C)CN([C@H](C)CO)C(=O)c2cc(NC(=O)Nc3cccc4ccccc34)ccc2O1`, with “active”; and `COCC(=O)Nc1ccc2c(c1)C(=O)N(C)[C@H]1CC[C@@H](CC(=O)N3CCc4ccccc4C3)O[C@@H]1CO2`, with “inactive”.
As to `C[C@H](CO)N1C[C@H](C)[C@@H](CN(C)C(=O)C2CC2)Oc2ncc(-c3ccc(C(=O)N(C)C)cc3)cc2C1=O`, the cytotoxicity call is “inactive”.
Then `OC[C@H]1CC[C@@H]2O[C@H](CCc3ccc(C#Cc4ccccc4)cc3)[C@@H](n3cc(-c4ccccc4)nn3)C[C@@H]2O1`, with “active”; and `CC(C)(C)S(=O)N1Cc2cc(C(=O)NCc3ccc4c(c3)OCO4)nc(-c3cccc(C#CCC4CCCC4)c3)c2[C@@H]1CCO` (some centres not stated), with “inactive”.
Regarding `C[C@H](CO)N1C[C@H](C)[C@@H](CN(C)Cc2ccc(C(=O)O)cc2)Oc2ccc(NC(=O)c3ccncc3)cc2CC1=O`, the cytotoxicity call is “inactive”.
Then `O=C(C[C@@H]1CC[C@@H](NC(=O)CN2CCOCC2)[C@H](CO)O1)NCCc1ccncc1`, with “inactive”; and `C[C@@H]1CN([C@@H](C)CO)C(=O)c2cccc(NS(=O)(=O)c3ccccc3)c2O[C@H]1CN(C)Cc1ccncc1`, with “inactive”.
The value for `C[C@@H]1CN([C@@H](C)CO)C(=O)c2cc(NC(=O)Nc3ccc(C(F)(F)F)cc3)ccc2O[C@@H](C)CCCCO[C@@H]1CN(C)S(=O)(=O)c1ccc(F)cc1` was “inactive”.
The value for `Cc1ccc(S(=O)(=O)Nc2ccc3c(c2)C(=O)N([C@H](C)CO)C[C@@H](C)[C@H](CN(C)C(=O)Nc2cccc4ccccc24)OCCCC[C@@H](C)O3)cc1` was “active”; that for `C[C@@H]1CCCCO[C@@H](CN(C)C(=O)NC2CCCCC2)[C@H](C)CN([C@H](C)CO)C(=O)c2cc(NS(=O)(=O)c3ccc(Cl)cc3)ccc2O1` was “inactive”; that for `COc1ccc(NC(=O)N(C)C[C@@H]2Oc3c(NC(=O)CCCCCC(=O)Nc4ccccc4N)cccc3C(=O)N([C@@H](C)CO)C[C@H]2C)cc1` was “inactive”.
`C[C@@H]1CN([C@H](C)CO)C(=O)c2cc(NC(=O)Cc3cn(C)c4ccccc34)ccc2O[C@H]1CN(C)C(=O)Nc1ccc(C(F)(F)F)cc1`: the cytotoxicity call was “active”.
The value for `CC(C)Cc1ccc([C@@H](C)c2nc(-c3cccs3)no2)cc1` was “inactive”; that for `C[C@@H]1CN([C@@H](C)CO)C(=O)c2c(c3ccccc3n2C)-c2ccccc2CO[C@@H]1CN(C)CC1CCCCC1` was “active”.
Then `C/C=C/c1ccc2c(c1)O[C@H](CN(C)S(=O)(=O)c1ccccc1OC)[C@H](C)CN([C@H](C)CO)S2(=O)=O`, with “inactive”; and `O=C(C[C@@H]1C[C@@H]2c3cc(NS(=O)(=O)c4ccc(F)cc4)ccc3O[C@@H]2[C@H](CO)O1)NCc1ccncc1`, with “inactive”; and `CN(C)CC(=O)N1CC2(C1)[C@@H](c1ccccc1)[C@@H](CO)N2S(C)(=O)=O`, with “inactive”.
The value for `Cc1ccc(S(=O)(=O)NCC[C@H]2CC[C@H](NS(=O)(=O)c3ccccc3Cl)[C@H](CO)O2)cc1` was “inactive”.
As for `C[C@H](CO)N1C[C@H](C)[C@H](CN(C)S(=O)(=O)c2ccccc2)OCCCC[C@H](C)Oc2ccc(NC(=O)Nc3ccc(C(F)(F)F)cc3)cc2C1=O`, the cytotoxicity call was “inactive”.
The value for `O=C(N[C@H]1CC[C@H](CCn2cc(C3(O)CCCC3)nn2)O[C@@H]1CO)C1CCOCC1` was “inactive”; that for `C[C@H]1CCCCO[C@H](CN(C)Cc2ccc(C(F)(F)F)cc2)[C@@H](C)CN([C@@H](C)CO)C(=O)c2cc(NS(=O)(=O)c3ccc(F)cc3)ccc2O1` was “inactive”; that for `COc1ccc(COCC23Oc4ccccc4[C@H]([C@H]2CO[Si](C)(C)C(C)(C)C)n2c(c4ccccc4c(-c4ccccc4)c2=O)N3C)cc1` was “active”.
The value for `O=C(/C=c1/nc2c([nH]c1=O)=NON2)c1ccccc1` was “inactive”; that for `Cc1noc(C)c1NC(=O)N(C)C[C@H]1Oc2ccc(NC(=O)NC(C)C)cc2CC(=O)N([C@H](C)CO)C[C@H]1C` was “inactive”.
Consider `O=C(C[C@H]1C=C[C@H](NC(=O)Cc2ccccn2)[C@@H](CO)O1)NCCCN1CCOCC1`, for which the cytotoxicity call is “inactive”.
Then `C[C@@H]1CN([C@H](C)CO)C(=O)c2cc(NC(=O)Nc3ccc(C(F)(F)F)cc3)ccc2O[C@@H]1CN(C)Cc1ccc2c(c1)OCO2`, with “active”.
The value for `C[C@@H]1CCCCO[C@@H](CN(C)C(=O)Nc2cccc3ccccc23)[C@@H](C)CN([C@@H](C)CO)C(=O)c2cc(NC(=O)C3CCCCC3)ccc2O1` was “inactive”.
As to `C[C@H]1CN([C@@H](C)CO)C(=O)c2cc(C#Cc3cccnc3)cnc2O[C@@H]1CN(C)Cc1ccc(F)cc1`, the cytotoxicity call is “inactive”.
The value for `Cn1c(=O)[nH]c2nnc(-c3ccccn3)nc2c1=O` was “inactive”; that for `NCC[C@@H]1CC[C@@H](NC(=O)C2CC2)[C@H](CO)O1` was “inactive”; that for `C[C@H]1CN([C@@H](C)CO)C(=O)Cc2cc(NC(=O)Cc3cn(C)c4ccccc34)ccc2O[C@H]1CN(C)S(=O)(=O)c1cn(C)cn1` was “inactive”.
For the compound `COC(=O)c1cc(=O)n2ccccc2c1C#N`, the cytotoxicity call is “inactive”.
Then `CC[C@@H](O[Si](C#C[Si](C(C)C)(C(C)C)C(C)C)(C(C)C)C(C)C)c1cn([C@H](CO)Cc2ccccc2)nn1`, with “inactive”; and `COc1ccc([Si](C)(C)[C@H]2[C@H](CCn3cc([C@H](O)c4ccccc4)nn3)O[C@@]3(C(=O)N(Cc4cccc(N5CCC5=O)c4)c4ccccc43)[C@@H]2C)cc1`, with “inactive”; and `NCCn1cccn1`, with “inactive”.
The value for `CCCNC(=O)N(C)C[C@@H]1Oc2ncc(-c3ccc(C(=O)N(C)C)cc3)cc2C(=O)N([C@H](C)CO)C[C@H]1C` was “inactive”.
In the case of `O=C(CCCCCNC(=O)OCCCCO[C@@H]1C[C@H](c2ccc(C(F)(F)F)cc2)C=C(C(=O)N2CCN(Cc3ccc4c(c3)OCO4)CC2)O1)NO`, the cytotoxicity call was “inactive”.
Then `C[C@@H]1CN([C@H](C)CO)C(=O)c2cc(NS(=O)(=O)c3cccs3)ccc2O[C@H]1CN(C)S(=O)(=O)c1cccs1`, with “active”; and `COc1ccc2c3c(n(c2c1)C)[C@H](CO)N(C[C@]13CN(CC2CCOCC2)C1)C(=O)c1ccc(cc1)F`, with “inactive”.
For the compound `C[C@H]1CN([C@@H](C)CO)C(=O)CCCn2cc(nn2)CO[C@H]1CN(C)S(C)(=O)=O`, the cytotoxicity call is “inactive”.
As for `O=C(N[C@H](c1ccc(F)cc1)c1ccc2ccccc2n1)C1CCN(CCOc2ccc(Cl)cc2Cl)CC1`, the cytotoxicity call is “inactive”.
Then `C[C@@H]1CN([C@@H](C)CO)C(=O)c2cc(NC(=O)c3ccncc3)ccc2O[C@@H](C)CCCCO[C@H]1CN(C)Cc1ccc(C(F)(F)F)cc1`, with “inactive”.
The value for `CCOC(=O)C1=C(C)NC(C)=C(C(=O)OC)C1c1cccc(Cl)c1Cl` (configuration not stated) was “inactive”.
Then `C#CCN1C(=O)N(C(=O)c2ccccc2)[C@@H]2c3ccccc3O[C@@]1(COCc1ccc(OC)cc1)[C@@H]2CO[Si](C)(C)C(C)(C)C`, with “inactive”.
As to `C[C@H](CO)N1C[C@H](C)[C@H](CN(C)Cc2ccc(Oc3ccccc3)cc2)Oc2ccc(NC(=O)Nc3ccc4c(c3)OCO4)cc2C1=O`, the cytotoxicity call is “inactive”.
Then `C[C@H]1CCCCO[C@H](CN(C)CC2CCCCC2)[C@@H](C)CN([C@@H](C)CO)C(=O)c2cc(NC(=O)Cc3ccccc3)ccc2O1`, with “active”; and `C[C@@H]1CN([C@H](C)CO)S(=O)(=O)c2ccc(C#CCC3CCCC3)cc2O[C@H]1CN(C)C(=O)CN(C)C`, with “inactive”; and `Cl.Nc1ccn(C2OC(CO)C(O)C2(F)F)c(=O)n1` (configuration not stated), with “active”.
Consider `C[C@@H]1CN([C@H](C)CO)C(=O)c2cccc(NS(=O)(=O)c3cccs3)c2O[C@@H]1CN(C)CC1CC1`, for which the cytotoxicity call is “inactive”.
For the compound `O=C1CN(c2ccccc2)C(=O)N1`, the cytotoxicity call was “inactive”.
Then `COc1ccc(CN(C)C[C@@H]2OCCCC[C@@H](C)Oc3ccc(NS(=O)(=O)c4ccc(Cl)cc4)cc3C(=O)N([C@H](C)CO)C[C@H]2C)cc1`, with “inactive”; and `COc1ccc(S(=O)(=O)Nc2ccc3c(c2)C(=O)N([C@@H](C)CO)C[C@H](C)[C@@H](CN(C)Cc2ccc(C(F)(F)F)cc2)OCCCC[C@@H](C)O3)cc1`, with “active”.
